A number with no mark means an inactive call. Inconclusive results are not listed. Where a call stands in place of a potency, no number is given. Active and inactive are the calls of the source. Calls come from the whole dose curve; as a rule, active = well fitted curve in the direction sought with a large enough effect; inconclusive = small, poorly fitted or top-dose-only effect, or another doubt; inactive = no such curve, though single readings can be large; an effect the other way counts as inactive or inconclusive.
Legend:
[1] = molecular target: Glutathione peroxidase 1 (Homo sapiens) (UniProt P07203); assay: Primary qHTS Assay for Inhibitors of Recombinant Selenoprotein Glutathione Peroxidase 1 (GPX1) (AID 1845191); conditions: recombinant GPX1, GR-coupled NADPH fluorescence, 15 min; series mostly up to 48.8 µM; note: nearly all actives have a fitted effect of over 65% in size
In short: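 GPX1 10 nM, GR 100 nM, GSH 1 mM, NADPH 0.5 mM, CHP 0.5 mM (final). 30-min cpd preincubation, RT. Ex340/Em450 read t=0, t=15 min.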

[2] = molecular target: Phospholipid hydroperoxide glutathione peroxidase GPX4 (Homo sapiens) (UniProt P36969); assay: Primary qHTS Assay for Inhibitors of Recombinant Selenoprotein Glutathione Peroxidase 4 (GPX4) (AID 1845192); conditions: recombinant GPX4, GR-coupled NADPH fluorescence, 15 min; series mostly up to 50 µM; note: nearly all actives have a fitted effect of over 65% in size
In short: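 qHTS, GR-coupled: GPX4 200 nM + cpd 30 min RT → GSH 1 mM, NADPH 0.5 mM, GR 100 nM → CHP 0.5 mM start; fluor 340/450 at t0 and t15 min; no-enzyme wells as control.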

[3] = molecular target: Luciferin 4-monooxygenase (Photinus pyralis) (UniProt P08659); assay: Primary firefly luciferase (FLuc) qHTS assay for identification of artifact compounds. (AID 1845220); conditions: purified firefly luciferase, luminescence, 5 min; series mostly up to 54.1 µM; note: nearly all actives have a fitted effect of over 60% in size; note: potency is the fitted concentration of half-maximal effect
In short: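 In this counter-screen for luciferase artifacts, test compounds met substrate (10 uM each luciferin and ATP) before 10 nM enzyme started the reaction. Light output was measured 5 min later.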

[4] = Primary fluorescence-based thiol-reactive (MSTI) qHTS assay for identification of artifact compounds. (AID 1845221); conditions: MSTI thiol-reactivity probe, 1 h; series mostly up to 53.8 µM; note: nearly all actives have a fitted effect of over 65% in size; note: potency is the fitted concentration of half-maximal effect;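 for activity change, negative = thiol reactive: thiol-reactive compounds lower the probe fluorescence signal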
In short: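 MSTI probe at 4 uM final in 2% DMSO/PBS pH 7.4; compounds, 1 h at room temperature in dark. Fluorescence Ex/Em 525/598 nm, normalised to Acetyl-MSTI and MSTI, fitted to 4-parameter Hill.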

[5] = system: Nanoluciferase (engineered Oplophorus gracilirostris luciferase); assay: Primary Nanoluciferase (NLuc) qHTS assay for identification of artifact compounds. (AID 1845222); conditions: NLuc-conditioned medium, Nano-Glo luminescence, 5 min; series mostly up to 54.1 µM;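 note: NLuc secreted into diluted conditioned medium of S16 cells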
In short: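 Using secreted nanoluciferase in S16 culture medium (0.22 um filtered, 1:55 dilution), compounds were preincubated 15 min at RT. Signal was generated with Nano-Glo reagent (1:100) over 5 min.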

[6] = molecular target: Metallo-beta-lactamase type 2 (Klebsiella pneumoniae) (UniProt C7C422); assay: qHTS to identify inhibitors of the New Delhi Metallo-beta-lactamase (NDM): assay validation screen against the NCATS LOPAC Collection (AID 1794843); conditions: NDM-1 enzyme, nitrocefin hydrolysis, absorbance 485 nm; series mostly up to 38.4 µM;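 note: nitrocefin turnover by NDM-1 measured as 485 nm absorbance at plateau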
Text: Assay Submitter (PI): James Inglese Ph.D., Patricia Dranchak Ph.D., Mahesh Aitha Ph.D.
Assay Development and Screening Technology Laboratory (ADST)
National Center for Advancing Translational Sciences (NCATS), Rockville, MD
National Institute of Health (NIH), Bethesda, Maryland
The metallo-beta-lactamases (MBL) are a main antibiotic resistance mechanism evolved by bacteria. There is an urgent clinical need for MBL inhibitors to mitigate this growing threat. To support a machine-based learning study, qHTS has been used to experimentally test inhibitors identified by prediction tools.
PROTOCOL TABLE (as described by Inglese et al., 2007)
SEQUENCE No. (e.g., 1, 2, 3, etc.); […] (e.g., enzyme, Incubation, Reagent, etc.); VALUE; DESCRIPTION
1; NDM-1; 4 uL of 3 nM enzyme in 50 mM HEPES (pH 7.0), 1 uM Zn2SO4, 0.01% Tween20; Use BioRaptr to dispense into Aurora black, clear bottom low base 1536-well plates
2; Compounds; 23 nL; Use Pin Tool (Wako) to transfer DMSO control and library compounds in DMSO
4; Reagent; 2 uL of 50 uM nitrocefin
6; Detector; Absorbance at 485 nm (bandwidth = 5 nm, 25 flashes/well) on Tecan Infinity […]
6; Default reader settings were applied for absorbance read at 485 nm, bandwidth = 5 nm, 25 flashes/well. […]
Yasgar A, Shinn P, Jadhav A, Auld D, Michael S, Zheng W, Austin CP, Inglese J, Simeonov A. 2008. Compound Management for Quantitative High-Throughput Screening. […]

Chain of Phospholipid hydroperoxide glutathione peroxidase GPX4 (Homo sapiens) (P36969 whole entry, looked up): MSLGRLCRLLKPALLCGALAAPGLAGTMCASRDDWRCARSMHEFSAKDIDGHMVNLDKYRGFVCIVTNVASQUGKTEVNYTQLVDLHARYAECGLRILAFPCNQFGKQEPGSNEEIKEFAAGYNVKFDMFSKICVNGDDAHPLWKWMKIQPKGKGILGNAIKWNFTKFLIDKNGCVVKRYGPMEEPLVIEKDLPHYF
Chain of Glutathione peroxidase 1 (Homo sapiens) (P07203 whole entry, looked up): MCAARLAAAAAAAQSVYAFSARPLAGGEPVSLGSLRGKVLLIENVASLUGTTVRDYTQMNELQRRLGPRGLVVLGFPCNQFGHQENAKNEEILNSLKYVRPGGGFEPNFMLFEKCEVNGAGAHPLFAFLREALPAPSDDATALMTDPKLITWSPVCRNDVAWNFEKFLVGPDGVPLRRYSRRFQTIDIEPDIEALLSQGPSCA
Chain of Metallo-beta-lactamase type 2 (Klebsiella pneumoniae) (C7C422 whole entry, looked up): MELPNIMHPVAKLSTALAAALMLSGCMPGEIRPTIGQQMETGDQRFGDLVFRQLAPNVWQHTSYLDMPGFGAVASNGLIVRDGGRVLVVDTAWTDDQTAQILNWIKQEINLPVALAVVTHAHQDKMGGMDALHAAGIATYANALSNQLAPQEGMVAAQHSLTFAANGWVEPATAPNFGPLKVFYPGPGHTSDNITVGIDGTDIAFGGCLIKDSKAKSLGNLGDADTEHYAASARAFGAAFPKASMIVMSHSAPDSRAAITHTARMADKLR

## Cc1cc(OCc2nc(-c3ccccc3Cl)cs2)ccc1OCC(=O)O
[1]
  Potency: inactive
[2]
  Potency: inactive
[3]
  Potency: 9.53 µM (active)
[4]
  Potency: inactive
[5]
  Potency: inactive

## C=CC(=O)Nc1cccc(Nc2nc(Nc3ccc(N4CCN(C(C)=O)CC4)cc3OC)ncc2C(F)(F)F)c1
[1]
  Potency: inactive
[2]
  Potency: inactive
[3]
  Potency: inactive
[4]
  Potency: 2.99 µM (active)
[5]
  Potency: inactive

## COc1cc(C)c(C(=O)Oc2cc(C)c(C(=O)Oc3cc(C)c(C(=O)NC(C)C(=O)O)c(O)c3)c(O[C@@H]3O[C@H](CO)[C@@H](O)[C@H](O)[C@H]3OC(C)=O)c2)c(OC)c1 (some centres undefined)
[1]
  Potency: inactive
[2]
  Potency: inactive
[3]
  Potency: inactive
[4]
  Potency: inactive
[5]
  Potency: inactive

## C/C=C1\[C@H](OC2OC(COC3OC(CO)C(O)C(O)C3O)C(O)C(O)C2O)OC=C(C(=O)OC)[C@H]1CC(=O)OCCc1ccc(O)cc1 (some centres undefined)
[1]
  Potency: inactive
[2]
  Potency: inactive
[3]
  Potency: inactive
[4]
  Potency: 5.61 µM (active)
[5]
  Potency: inactive

## CC(C)C(CO)Nc1nc(Nc2ccc(C(=O)O)c(Cl)c2)c2ncn(C(C)C)c2n1 (centres undefined)
[1]
  Potency: inactive
[2]
  Potency: inactive
[3]
  Potency: inactive
[4]
  Potency: inactive

## CC1OC(OC2CCC3(C)C(CCC4(C)C3CC=C3C5CC(C)(C)CCC5(C(=O)OC5OC(CO)C(O)C(O)C5O)CCC34C(=O)O)C2(C)C)C(O)C(O)C1O (centres undefined)
[1]
  Potency: inactive
[2]
  Potency: inactive
[3]
  Potency: inactive
[4]
  Potency: inactive
[5]
  Potency: inactive

## C[C@@H]1O[C@@H](O[C@H]2[C@H](OC(=O)[C@]34CCC(C)(C)C[C@H]3C3=CCC5[C@@]6(C)C[C@H](O)[C@H](O[C@@H]7O[C@H](CO)[C@@H](O[C@H]8OC[C@](O)(CO)[C@H]8O)[C@H](O)[C@H]7O)[C@@](C)(CO)C6[C@H](O)C[C@@]5(C)[C@]3(C)C[C@H]4O)OC[C@H](O)[C@@H]2O)[C@H](O)[C@H](O)[C@H]1O[C@@H]1OC[C@@H](O)[C@H](O[C@@H]2OC[C@](O)(CO)[C@H]2O)[C@H]1O (some centres undefined)
[1]
  outcome: inactive [at 9.52 µM]
[2]
  outcome: inactive [at 9.73 µM]
[3]
  outcome: inactive [at 11.6 µM]
[4]
  activity change, negative = thiol reactive: 502% [at 11.5 µM]
[5]
  activity, negative = inhibition: 3.67% [at 11.6 µM]

## Cc1nc(Nc2n[nH]c3c2CN(C(=O)NC(CN(C)C)c2ccccc2)C3(C)C)c2sccc2n1 (centres undefined)
[1]
  Potency: inactive
[2]
  Potency: inactive
[3]
  Potency: inactive
[4]
  Potency: inactive

## CC(=O)OC1/C(C)=C/C(=O)C(OC(C)=O)C(C)(C)/C=C/C(C)C(=O)C2(OC(C)=O)CC(C)C(OC(=O)c3ccccc3)C12 (centres undefined)
[1]
  Potency: inactive
[2]
  Potency: inactive
[3]
  Potency: inactive
[4]
  Potency: inactive
[5]
  Potency: inactive

## CO[C@H]1/C=C\O[C@@]2(C)Oc3c(C)c(O)c4c(O)c(c5c(nc6cc(C)ccn65)c4c3C2=O)NC(=O)/C(C)=C\C=C/[C@H](C)[C@H](O)[C@@H](C)[C@@H](O)[C@@H](C)[C@H](OC(C)=O)[C@@H]1C
[1]
  Potency: inactive
[2]
  Potency: inactive
[3]
  Potency: inactive

## Oc1ccc(CNc2ccccc2F)c2cccnc12
[1]
  Potency: inactive
[2]
  Potency: inactive
[3]
  Potency: inactive
[4]
  Potency: 3.77 µM (active)
[5]
  Potency: inactive

## CN(C)c1ccc2c(c1)OC(N)=C(C#N)C2c1cccc(C(F)(F)F)c1 (centres undefined)
[1]
  Potency: inactive
[2]
  Potency: inactive
[3]
  Potency: inactive
[4]
  Potency: 2.12 µM (active)
[5]
  Potency: inactive

## CCOCCOC(=O)/C=C/c1ccc(OC)cc1
[1]
  Potency: inactive
[2]
  Potency: inactive

## CC1=C(C)C(=O)OC(C(C)C2CCC3C4CC=C5CC(OC6OC(COC7OC(CO)C(O)C(O)C7O)C(O)C(O)C6O)CC(O)C5(C)C4CCC23C)C1 (centres undefined)
[1]
  Potency: inactive
[2]
  Potency: inactive
[3]
  Potency: inactive
[4]
  Potency: inactive
[5]
  Potency: inactive

## Cc1cc2c(F)c(Oc3ncnn4cc(OCC(C)O)c(C)c34)ccc2[nH]1 (centres undefined)
[1]
  Potency: inactive
[2]
  Potency: inactive
[3]
  Potency: inactive
[4]
  Potency: inactive
[5]
  Potency: inactive

## CC[C@]1(O)CC2CN(CCc3c([nH]c4ccccc34)[C@@](C(=O)OC)(c3cc4c(cc3OC)N(C)[C@H]3[C@@](O)(C(=O)OC)[C@H](OC(C)=O)[C@]5(CC)C=CCN6CC[C@]43[C@@H]65)C2)C1 (some centres undefined)
[6]
  outcome: inactive
[1]
  Potency: inactive
[2]
  Potency: inactive
[3]
  Potency: inactive
[4]
  Potency: inactive
[5]
  Potency: inactive

## COc1ccc(C2(O)CCC(N3CC[C@@H](NC(=O)CNC(=O)c4cccc(C(F)(F)F)c4)C3)CC2)cn1 (some centres undefined)
[1]
  Potency: inactive
[2]
  Potency: inactive
[3]
  Potency: inactive
[4]
  Potency: inactive
[5]
  Potency: inactive

## C=CC(C)(C)c1[nH]c2ccccc2c1C[C@@H]1NC(=O)[C@H](Cc2c[nH]c3ccccc23)NC1=O
[1]
  Potency: inactive
[2]
  Potency: inactive
[3]
  Potency: inactive
[4]
  Potency: 2.32 µM (active)
[5]
  Potency: inactive

## C/C=C/C=C/C=C/C(=O)OC1C=C(C=O)C(O)(C(=O)O)C2(C)CCCC(C)(C)C12 (centres undefined)
[1]
  Potency: inactive
[2]
  Potency: inactive
[3]
  Potency: inactive
[4]
  Potency: 5.82 µM (active)
[5]
  Potency: inactive
